An excerpt weighted towards active compounds, which were near 17% of everything screened.
TDP1 cell CPT = qHTS for Inhibitors of human tyrosyl-DNA phosphodiesterase 1 (TDP1): qHTS in cells in presence of CPT; actives 12% (n = 420,000); Potency, µM (doses to about 46.2 µM), usual class: inhibitors; AID 686979, 2013; chicken DT40 Tdp1-/-;hTDP1 cells + 20 nM CPT, ATP luminescence, 48 h; note: nearly all actives have a fitted effect of over 55% in size
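Cell growth measured by CellTiter-Glo luminescence after a minimum 48 h, 37 C compound exposure with 20 nM CPT in Tdp1-knockout DT40 cells stably expressing hTDP1, seeded 400/well; qHTS titration format.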
ClpP mod = qHTS Assay for Activators of ClpP; ATP-dependent Clp protease proteolytic subunit (Bacillus subtilis (strain 168)), P80244; purified B. subtilis ClpP, FRET peptide cleavage, 20 min; Potency, µM (doses to about 57.5 µM); actives 1.9% (n = 340,000); AID 651965, 2013; active = well fitted falling curve with a large enough effect; inconclusive = small, poorly fitted or top-dose-only effect; inactive = no such curve, though single readings can be large or run the other way; note: the source files actives as falling curves though it sought activators and does not explain the sign; nearly all actives have a fitted effect of over 65% in size
Target sequence (P80244 whole entry, looked up): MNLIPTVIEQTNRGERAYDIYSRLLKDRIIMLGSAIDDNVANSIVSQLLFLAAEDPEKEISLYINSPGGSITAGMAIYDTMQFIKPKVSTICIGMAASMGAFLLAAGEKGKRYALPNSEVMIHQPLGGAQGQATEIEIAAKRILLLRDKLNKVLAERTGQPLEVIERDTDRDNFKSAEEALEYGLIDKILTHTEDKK
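Buffer: 100 mM Tris/HCl pH8, 100 mM KCl, 0.05% low protease BSA, 2.5% glycerol, 0.01% Tween-20. ClpP 10 microg/mL final; 20 min RT; delta FRET normalized to ADEP and DMSO controls.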
TDP1 cell noCPT = qHTS for Inhibitors of human tyrosyl-DNA phosphodiesterase 1 (TDP1): qHTS in cells in absence of CPT; Potency, µM (series often up to 46.2 µM), actives largely listed as inhibitors; actives 15% (n = 420,000); DT40 Tdp1-/- hTDP1 cells, no CPT, ATP luminescence, 48 h; AID 686978, 2013; note: nearly all actives have a fitted effect of over 55% in size
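Readout: luminescence from CellTiter-Glo after 30 min in the dark at RT. Cells: DT40 Tdp1-/- with stable hTDP1, 400/well. Exposure: compounds alone, ≥48 hr, 37 °C.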
TDP1 inh = qHTS Assay for Inhibitors of Tyrosyl-DNA Phosphodiesterase (TDP1); Tyrosyl-DNA phosphodiesterase 1 (Homo sapiens), Q9NUW8; recombinant TDP1, AlphaScreen DNA substrate cleavage; Potency, µM (highest dose often 130 µM), usual class: inhibitors; actives 0.28% (n = 350,000); note: nearly all actives have a fitted effect of over 40% in size
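Signal: AlphaScreen proximity between streptavidin donor and anti-FITC acceptor beads on intact substrate. Reaction: Tdp1 1 nM, substrate 15 nM final, 5 min RT after 15 min compound preincubation.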
Numbers stand for hits; – = inactive; ? = inconclusive; · = no result shown; [ ] = dose if it differs, or a comment. Unless noted, calls come from the whole dose curve; as a rule, active = well fitted curve in the direction sought with a large enough effect; inconclusive = small, poorly fitted or top-dose-only effect, or another doubt; inactive = no such curve, though single readings can be large; an effect the other way counts as inactive or inconclusive.

SMILES	TDP1 cell CPT	ClpP mod	TDP1 cell noCPT	TDP1 inh
Cc1ccc(CNc2ncnc3ccc(-c4ccc5c(c4)OCO5)cc23)s1	·	·	·	–
COc1ccccc1CC(=O)Nc1cc(OC)c(NC(=O)c2ccccc2)cc1OC	–	·	13µM	·
Cc1cnc(C)c(-c2cc(F)cc3c2OC(CNC(=O)Cc2ccccc2C)C3)n1 (stereo not drawn)	–[9.04 µM]	·	?	·
COCCN(C(=O)CSc1nnc(-c2ccccc2F)n1N)c1c(N)n(Cc2ccccc2)c(=O)[nH]c1=O	–	–	–	–
COc1ccc(-c2c(C)nn3c(N4CCC(C(=O)NCCN(C)C)CC4)cc(C)nc23)cc1OC	?	–	–	–
Oc1ccc(C[C@H]2CNCCN2CC2CCCCC2)cc1	?	–	16.4µM	–
CC(=O)c1c(NCCc2ccccc2)nc(=S)n(-c2ccccc2)c1C	21µM	–	18µM	–
COc1ccc(COC(=O)N/N=C2/C[C@@H](O)[C@@H](O)[C@@H]3[C@@H]4C(=O)N(C5CCCCC5)C(=O)[C@H]4CC[C@H]23)cc1	·	·	·	–[21 µM]
N#Cc1cnn2c(-c3ccccc3)ccnc12	–	25µM	–	–
CCn1cc(C(=O)NCc2ccccc2OC)c(=O)c2cc(S(=O)(=O)N3CCCCCC3)ccc21	?	–	?	–
O=C(NCc1ccc2c(c1)CCN2C(=O)c1ccc(F)cc1)c1ccc(Br)o1	5.17µM	–	4.11µM	–
CCOc1ccc(N2C(=O)/C(=C\c3ccc(O)c(OC)c3)S(=O)(=O)C2c2cccc([N+](=O)[O-])c2)cc1 (stereo not drawn)	18µM	–	?	–
Cc1ccccc1N1C(=O)c2cccc([N+](=O)[O-])c2C1=O	–	·	–	–
CC(=O)Nc1cc(C(=O)N2CCN(c3ccccc3)CC2C)cc2ncn(CCc3ccccn3)c12 (stereo not drawn)	–[9.04 µM]	·	–	·
OCC1(Cc2ccc(Cl)cc2)CCN(CCCc2ccccc2)CC1	?	·	23.1µM	–
CCOC(=O)CC1(CC(=O)OCC)NC(=O)c2c(C)sc(C(=O)OCC)c2N1	?	35µM	?	–
O=C1/C(=C/c2cccnc2)SC(=S)N1C1CCS(=O)(=O)C1 (stereo not drawn)	10µM	–	9.2µM	–
CC(=O)c1ccc(N2CCN(C(=O)CCCc3nc4ccccc4s3)CC2)cc1	12µM	–	10µM	–
CCOc1ccc(C(=O)NC2CC(=O)N(c3ccc4c(c3)OCCO4)C2)cc1 (stereo not drawn)	–	–	–	·
Cc1ccc(C(=O)Nc2nc(-c3ccco3)c(-c3ccco3)s2)o1	8.2µM	?	21µM	–
CCOc1ccc(NC(=O)Cn2cc(C(=O)c3ccc(OCC)cc3)c(=O)c3cc4c(cc32)OCCO4)cc1	13µM	–	5.8µM	–
COCCNC(=O)C1(C)CCCN(C(=O)c2cccnc2SC)C1 (stereo not drawn)	–	–	–	·
COc1ccccc1N1CCN(c2ncnc3sc(C(=O)NCC4CCCO4)c(C)c23)CC1 (stereo not drawn)	?	–	13µM	–
CCn1cc(C(=O)O)c(=O)c2cnc(N3CCN(C(=S)NC(=O)c4ccc(OC)cc4)CC3)nc21	–	·	–	·
COc1ccc(C2Nc3ccccc3NC3=C2C(=O)CC(C)(C)C3)cc1 (stereo not drawn)	–	–	–	·
SMILES	TDP1 cell CPT	ClpP mod	TDP1 cell noCPT	TDP1 inh
Cc1ccc(C(=O)NC(=O)CSc2ncccc2C(=O)O)cc1	–	·	–	–
CCOc1cccc(C2c3c(oc4ccc(F)cc4c3=O)C(=O)N2c2cc(C)ccn2)c1 (stereo not drawn)	16.4µM	–	23.1µM	–
O=C(Nc1ccccc1)c1ccsc1	–	–	–	–
O=C(CN1CCCc2ccccc21)Nc1cccc(S(=O)(=O)N2CCCC2)c1	?	–	?	·
CCOC(=O)N1CCN(Cc2ccc3c(c2)CN(C(=O)c2noc4c2CCCC4)CCO3)CC1	–[9.04 µM]	·	21µM	·
O=C(NCCCN1CCCC1)c1cc2c(Cl)nc3ccccc3c2s1	15µM	·	12µM	–
O=S(=O)(/N=C(\Sc1ccccc1)c1ccccc1)c1ccc(Cl)cc1	13µM	–	11µM	–
COc1cc(NC(=O)c2nnn(CC(=O)Nc3cc(C)ccc3C)c2N)cc(OC)c1	–	–	–	–
CNc1ncncc1-c1ccc(C(=O)N(C)C)cc1	–	·	–	–
COC(=O)C(c1ccccc1)C(C(=O)OC)c1ccccc1 (stereo not drawn)	–	–	–	·
CC(=O)c1ccc(NS(=O)(=O)c2ccc(-c3cnc(C4CC4)o3)cc2)cc1	–	–	?	–

Compound activity deposited in PubChem BioAssay by National Center for Advancing Translational Sciences (NCATS).
